Screens as filed in PubChem BioAssay.
The list is not random: actives were taken first. Their share in the collection is about 19%.
TDP1 cell noCPT – qHTS for Inhibitors of human tyrosyl-DNA phosphodiesterase 1 (TDP1): qHTS in cells in absence of CPT; DT40 Tdp1-/- hTDP1 cells, no CPT, ATP luminescence, 48 h; Potency, µM (top dose mostly 46.2 µM), inactives show at the highest dose activity change, negative = growth inhibition, hits mostly inhibitors; hit rate 15% among 420,000; AID 686978, 2013; also: potency is read from the fitted curve at half-maximal effect; nearly all actives have a fitted effect of over 55% in size
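Seeded 400 DT40-hTDP1 cells/well (vehicle DMSO, no 20 nM CPT); pinned compounds; ≥48 hr at 37 °C; CellTiter-Glo luminescence as viability measure.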
TDP1 cell CPT – growth inhibition of DT40 Tdp1-/-;hTDP1 cells with camptothecin (screen for TDP1 inhibitors). hit rate 12% among 420,000. chicken DT40 Tdp1-/-;hTDP1 cells + 20 nM CPT, ATP luminescence, 48 h. Potency, µM (doses to about 46.2 µM), without a hit: top-dose activity change, negative = growth inhibition, hits mostly inhibitors; also: potency is read from the fitted curve at half-maximal effect; nearly all actives have a fitted effect of over 55% in size
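Cell growth measured by CellTiter-Glo luminescence after a minimum 48 h, 37 C compound exposure with 20 nM CPT in Tdp1-knockout DT40 cells stably expressing hTDP1, seeded 400/well; qHTS titration format.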
IL1B secr inh – inflammasome signaling inhibition, IL-1 beta readout | hit rate 4.7% among 360,000 | THP-1 LPS/ATP IL-1B secretion, AlphaLISA, 16 h; hits give low values | AID 743279 | activity change, % at 57.5 µM; in the data active = activity change below about -50%; inconclusive = mostly about -30% to -49%
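Secreted IL-1B measured by AlphaLISA bead assay after 16 h compound exposure of THP-1 cells; compounds (final up to 57.5 uM) added 1 h before LPS (250 ng/mL) and ATP (1.25 mM) stimulation; lower signal means less secretion.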
TDP1 block – inhibitors of human tyrosyl-DNA phosphodiesterase TDP1; Q9NUW8; hit rate 0.28% among 350,000; Potency, µM (titrated, usually from 130 µM), without a hit: top-dose activity change, negative = inhibition, most hits filed as inhibitors; recombinant TDP1, AlphaScreen DNA substrate cleavage; AID 485290; also: potency is read from the fitted curve at half-maximal effect; nearly all actives have a fitted effect of over 40% in size
Target sequence (Q9NUW8 whole entry, looked up): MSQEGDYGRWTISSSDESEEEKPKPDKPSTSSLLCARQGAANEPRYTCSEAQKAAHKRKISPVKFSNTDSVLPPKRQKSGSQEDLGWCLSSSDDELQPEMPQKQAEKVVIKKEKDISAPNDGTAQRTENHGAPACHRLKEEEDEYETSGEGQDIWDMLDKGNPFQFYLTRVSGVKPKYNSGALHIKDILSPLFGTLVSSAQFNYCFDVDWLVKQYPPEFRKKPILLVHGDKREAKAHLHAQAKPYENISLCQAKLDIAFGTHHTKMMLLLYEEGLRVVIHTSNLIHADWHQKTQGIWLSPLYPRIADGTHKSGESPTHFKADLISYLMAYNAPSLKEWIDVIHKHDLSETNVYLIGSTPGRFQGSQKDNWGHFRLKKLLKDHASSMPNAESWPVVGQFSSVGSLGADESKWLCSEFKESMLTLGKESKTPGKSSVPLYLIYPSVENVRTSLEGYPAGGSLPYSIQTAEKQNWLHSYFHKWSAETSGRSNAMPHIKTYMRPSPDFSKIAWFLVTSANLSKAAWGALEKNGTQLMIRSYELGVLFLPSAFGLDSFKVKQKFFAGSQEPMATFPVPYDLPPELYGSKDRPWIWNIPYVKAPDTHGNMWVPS
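Steps: enzyme plus compound, 15 min RT; add biotin/phosphotyrosine-FITC oligonucleotide (15 nM final), react 5 min; add donor/acceptor beads (10 ug/ml final), 10 min; read AlphaScreen. Tdp1 at 1 nM final.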
ELG1 repair inh – ELG1-dependent DNA repair inhibition. AID 504467. Potency, µM (series often up to 46.1 µM), inactives show top-dose activity change, negative = inhibition, actives largely listed as inhibitors. HEK293T ELG1-luciferase reporter, luminescence, 16 h; DNA damage induced by 5-fluorouridine. hit rate 2.3% among 330,000; also: potency is read from the fitted curve at half-maximal effect; nearly all actives have a fitted effect of over 55% in size
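Step one: seed 2,000 cells per well. Step two: pin-transfer compound or DMSO alongside 5-fluorouridine. Step three: incubate 16 hr, 37 °C, 5% CO2. Step four: add ONE-Glo, wait 30 min, read luminescence.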
Giardia killer – kills Giardia lamblia | activity change, % at 7.66 µM, hits read low | hit rate 0.15% among 340,000 | Giardia lamblia trophozoite viability; in the data active = activity change below about -80%; inconclusive = between about -30% and that limit;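 also: parasites exposed to compound for two days anaerobically before the ATP read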
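Anaerobic 48 hrs incubation at 37 deg C of 100 trophozoites/well with test compounds; ATPLite 1-Step luminescence, 15-30 min RT, reports cellular ATP as viability.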
Numbers without * were called inactive; ? = inconclusive; · = no result shown; [ ] = dose if it differs, or a comment. Unless noted, calls follow the shape of the dose curve; as a rule, active = well fitted curve in the direction sought with a large enough effect; inconclusive = small, poorly fitted or top-dose-only effect, or another doubt; inactive = no such curve, though single readings can be large; an effect the other way counts as inactive or inconclusive. % is scaled to controls: 0 for no effect and ±100 for the full control effect.

SMILES | TDP1 cell noCPT | TDP1 cell CPT | IL1B secr inh | TDP1 block | ELG1 repair inh | Giardia killer
CN1C(=O)c2cccc3c(S(N)(=O)=O)ccc1c23 | -3% | -27% | -88* | · | 6% | -10
O=S(=O)(Nc1ccc(N2CCCCC2)cc1)c1ccc(F)cc1 | 29µM* | 16µM* | 5 | 3% | ? | 6
COc1ccc(-n2cc(CN(C)C3CCOCC3)c(-c3cccc(F)c3)n2)cc1 | 18µM* | ? | -12 | 3% | -3% | 25
COc1ccc2[nH]cc(CCNS(=O)(=O)c3ccc(C)cc3)c2c1 | -24% | ? | -18 | · | ? | -14
Cc1noc(C)c1COC(=O)CCN1c2ccccc2Sc2ccccc21 | 21µM* | ? | -16 | 4% | ? | -1
COc1cc(/C=C/C(=O)Nc2cc(C(F)(F)F)ccc2Cl)cc(OC)c1OC | 26µM* | ? | -57* | -5% | ? | -3
C/C=C/Cn1c(SCc2ccccc2)nc2c1c(=O)[nH]c(=O)n2C | ? | 21µM* | 1 | 1% | -9% | 7
COc1ccc(-c2nc3nc(N)nn3cc2C)cc1F | 0% | -19% | 0 | -3% | -9% | -2
C=C(C)CNC(=S)N/N=C(\C)c1ccc(OC)cc1 | 2.9µM* | 3.7µM* | 0 | 7% | 5% | ?
Cc1c(Cl)cccc1NC(=S)NCCc1ccc(Cl)cc1 | ? | ? | · | · | -10% | 12
CCOC(=O)c1c(NC(=O)c2ccc(N3C(=O)[C@@H]4[C@H](C3=O)[C@H]3C=C[C@@H]4C3)cc2)sc2c1CC(C)CC2 (stereo not given in full) | 1.2µM* | -45% | -81* | 0% | -8% | 4
O=C(COC(=O)c1ccc([N+](=O)[O-])cc1)Nc1cccnc1Cl | 1% | -19% | 9 | · | · | 4
COc1ccc(/C=N/NC(=O)c2cccc([N+](=O)[O-])c2)cc1OS(=O)(=O)c1ccc(C)cc1 | 2.6µM* | 4.1µM* | 16 | -2% | ? | 12
COC(=O)c1cc(CNC(=O)c2cccc(N(C)C)c2)cc(NC(=O)c2ccccc2Cl)c1 | -12% | 0%[9.04 µM] | · | · | · | ·
Cc1ccc(C(=O)N2CCN(c3ccc(NC(=O)c4cc(C)cc(C)c4)cc3)CC2)cc1 | ? | ? | -11 | 1% | 10% | 10
CCc1ccc(Nc2nc(N3CCOCC3)nc(N3CCOCC3)n2)cc1 | ? | ? | ? | 2% | ? | 5
CN(C)CCCN(C(=O)c1ccco1)c1nc2c(F)cc(F)cc2s1 | 21µM* | ? | -25 | 0% | 15% | -12
CC(=O)c1sc(C(C)(C)C)cc1NC(=O)/C=C/C(=O)O | ? | -27% | -96* | 4% | ? | -17
O=C(NCc1ccco1)C(c1cccs1)N(C(=O)C1COc2ccccc2O1)c1cccc(O)c1 (stereo not given) | 13µM* | 23µM* | -7 | 7% | 13µM* | 9
CC(=O)c1cn(CC(=O)Nc2ccccc2F)c2ccccc12 | 12µM* | 18µM* | 21 | · | -4% | 11
CCOC(=O)c1c(-c2ccccc2)oc2ccc(O)c(CN3CCN(C)CC3)c12 | 2.3µM* | 2.1µM* | · | 5% | -1% | 12
CCCN1Cc2cccc(C(=O)NCCc3ccccc3)c2C1=O | -17% | ? | -3 | · | 7% | 8
C[C@]12CCC(O)CC1CCC1C2CC[C@]2(C)C(c3cc(C(F)(F)F)n[nH]3)CCC12 (stereo not given in full) | 13µM* | ? | 20 | · | ? | 5
Cc1nn(C)c(C)c1S(=O)(=O)N1CCC(C(=O)NCCC2=CCCCC2)CC1 | ? | 18µM* | 36 | 4% | -11% | 0
CC(CCc1ccccc1)NC(=O)CN1C(=O)NC2(CCCCC2C)C1=O (stereo not given) | -28% | -1% | 5 | -2% | ? | 5
SMILES | TDP1 cell noCPT | TDP1 cell CPT | IL1B secr inh | TDP1 block | ELG1 repair inh | Giardia killer
CC(C)CC(NC(=O)OC(C)(C)C)c1cn([C@@H](Cc2cc3ccccc3[nH]2)C(=O)N2CCN(C(=O)OC(C)(C)C)CC2)nn1 (stereo not given in full) | 18µM* | 18µM* | ? | 5% | ? | 11
CCc1cccc(N(CC(=O)NC2CCCCC2)C(=O)c2csnn2)c1 | ? | -14% | -12 | 5% | 9% | 20
O=C(O)c1ccc(-n2c(/C=C\c3ccc(O)cc3)nc3ccccc3c2=O)cc1 | -3% | -5% | · | -1%[12.3 µM] | · | ·
CCCOc1ccc(CNC(=O)c2ccc(C)c(-n3c(C)nc4cccnc43)c2)cc1 | ? | ? | · | 0% | · | ·
Cc1cc(=O)c2cc(Cl)ccc2[nH]1 | 5.2µM* | 5.2µM* | 12 | -2% | 4% | 8
Cc1ccc(O)c(NC(=O)CCS(=O)(=O)c2nc(-c3cccs3)cc(C(F)(F)F)n2)c1 | 5.8µM* | 2.6µM* | · | 3% | · | ·
COc1cccc2c1Oc1ncccc1N(C(=O)Nc1ccc(F)c(Cl)c1)C2 | ? | ? | · | 4% | · | ·
Cc1cc(/C=N/n2cnnc2)c(C)n1-c1ccc(OCc2ccc(Cl)cc2)cc1 | 3.3µM* | 4.6µM* | -82* | 15% | ? | 8
Cc1cccc(N2CCN(S(=O)(=O)c3ccc(F)c(C(=O)Nc4cccc(Cl)c4C)c3)CC2C)c1 (stereo not given) | ? | ? | · | 5% | · | ·
COc1c(C)cc(NS(=O)(=O)c2ccc3c(c2)OCCO3)cc1C | 2.6µM* | 9.2µM* | · | 7% | · | ·
OC(c1ccccc1)c1nc(/C=C/c2ccccc2)cs1 (stereo not given) | -26% | -27% | 19 | · | · | ·
COc1ccc2c(c1)C=C([C@@H]1C[C@H]3CN(c4ccccc4)C(=O)[C@]34CCCN14)CO2 | 21µM* | ? | -2 | 3% | ? | 19
COc1ccc(S(=O)(=O)Nc2ncccc2C)c2ccccc12 | -13% | 5% | -23 | · | ? | -17
O=C(Nc1cc(-c2nc3ccccc3o2)ccc1Cl)c1cccc2c(Cl)cccc12 | -22% | ? | · | 2% | · | ·
CCOc1ccc(CNC(=O)CSc2nnc(C)c3c(C)n(-c4ccc(Cl)cc4)nc23)cc1 | -16% | ? | · | 0% | · | ·
O=C(Nc1cc(S(=O)(=O)N2CCCCC2)ccc1N1CCOCC1)c1ccc(F)cc1 | -26% | ? | -3 | 5% | -11% | 9
c1ccc2c(-c3ccncc3)c[nH]c2c1 | -27% | -3% | · | 10% | 21µM* | -25
O=C(Nc1cc(=O)[nH]c2nc(-c3ccccc3)nn12)c1ccccc1Cl | 12µM* | -20% | 38 | 3% | 8% | 4
O=C(NCCN1C(=O)S/C(=C\c2ccc(Cl)c(Cl)c2)C1=O)c1cnccn1 | ? | ? | 0 | 3% | -2% | -1
Cc1ccccc1NC(=O)CSc1nc(-c2ccc(F)cc2)nc2c1Cc1ccccc1O2 | -9% | 18% | · | 1% | · | ·
O=C(Nc1ccncc1)c1ccc2c(c1)C(=O)N(C1CCCCC1)C2=O | 23µM* | 18µM* | 30 | · | -12% | -4
COc1ccc(N2C(=O)C(CC(=O)Nc3ccc(F)cc3)N(CCC3=CCCCC3)C2=O)cc1 (stereo not given) | 16µM* | ? | · | 4% | · | ·
CCOC(=O)C1=C(C)NC(C)=C(C(=O)OCC)C1C(=O)OCC(=O)N(C)C | 2% | -6% | 15 | 1% | 5% | -4
